In publication PMC4336329 (PLoS ONE, 2015):
Among all 310,000 compounds or so, about 14,000 (4.5%) showed an effect of 50% or more. The effect is printed as a negative number. The list comes from a sample in which strong results are over-represented; it also holds similar structures and randomly drawn compounds.

Each molecule was assayed against human ether-à-go-go-related gene (hERG) potassium channel (human, UniProt Q12809) (assay: primary screen, population patch clamp on CHO cells stably expressing hERG; higher = less effect of the substance).
Sequence of human ether-à-go-go-related gene (hERG) potassium channel (Q12809 whole entry, looked up): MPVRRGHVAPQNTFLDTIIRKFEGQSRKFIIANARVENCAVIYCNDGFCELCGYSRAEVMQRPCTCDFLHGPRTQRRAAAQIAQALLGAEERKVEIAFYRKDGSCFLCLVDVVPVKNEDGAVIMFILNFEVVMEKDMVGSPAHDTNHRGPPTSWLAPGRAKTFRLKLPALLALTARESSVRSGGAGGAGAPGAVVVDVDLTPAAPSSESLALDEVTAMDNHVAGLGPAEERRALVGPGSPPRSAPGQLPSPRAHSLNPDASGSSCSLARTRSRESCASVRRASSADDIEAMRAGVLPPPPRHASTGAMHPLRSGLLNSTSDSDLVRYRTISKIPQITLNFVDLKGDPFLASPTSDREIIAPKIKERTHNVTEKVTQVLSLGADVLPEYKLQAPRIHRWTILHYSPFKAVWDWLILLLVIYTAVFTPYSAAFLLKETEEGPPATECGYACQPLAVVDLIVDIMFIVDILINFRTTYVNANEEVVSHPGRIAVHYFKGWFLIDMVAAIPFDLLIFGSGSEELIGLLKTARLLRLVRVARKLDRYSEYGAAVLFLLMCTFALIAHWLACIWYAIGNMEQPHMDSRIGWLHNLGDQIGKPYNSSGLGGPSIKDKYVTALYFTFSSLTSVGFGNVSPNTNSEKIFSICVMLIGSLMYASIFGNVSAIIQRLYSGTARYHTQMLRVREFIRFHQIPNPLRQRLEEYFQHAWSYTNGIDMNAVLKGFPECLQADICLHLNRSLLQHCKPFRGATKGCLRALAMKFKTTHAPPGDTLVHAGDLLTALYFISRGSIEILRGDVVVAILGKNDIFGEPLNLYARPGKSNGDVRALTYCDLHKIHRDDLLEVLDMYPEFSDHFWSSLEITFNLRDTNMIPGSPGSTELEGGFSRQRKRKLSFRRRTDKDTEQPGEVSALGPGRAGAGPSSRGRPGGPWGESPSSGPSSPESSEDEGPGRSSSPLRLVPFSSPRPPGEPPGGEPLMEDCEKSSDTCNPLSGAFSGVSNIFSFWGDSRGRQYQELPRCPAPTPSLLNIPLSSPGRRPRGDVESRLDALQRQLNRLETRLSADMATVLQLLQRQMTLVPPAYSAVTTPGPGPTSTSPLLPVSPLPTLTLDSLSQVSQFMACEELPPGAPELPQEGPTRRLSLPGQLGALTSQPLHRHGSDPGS
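Further: peak tail current of the secondary pulse compared with the same well before compound.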

Row | SMILES | hERG current change (%, negative = inhibition) at 10uM
1 | COc1ccc(CCNC(=O)C2CC3Cn4c(nc5ccccc54)C3N2Cc2ccccc2)cc1 (stereo not drawn) | -49.7%
2 | O=C(c1cc(F)ccc1F)C1CCCN(C(=O)CSc2ccccn2)C1 (stereo not drawn) | -31.9%
3 | CC(=O)Nc1nc(C)c(Cc2ccccc2)c(=O)[nH]1 | -1.04%
4 | CCCCOc1cc(C(=O)OCCN(CC)CC)ccc1N | -60.6%
5 | CCOC(=O)C1=C(C)NC(=O)NC1c1cc2c(cc1Br)OCO2 (stereo not drawn) | 6.32%
6 | CN1CCN(CCCNC(=O)c2ccc3c(Cl)c4c(nc3c2)CCCC4)CC1 | -6.81%
7 | COCCN1C(=O)N(c2cccc(C)c2)C(=O)C1CC(=O)Nc1cc(OC)cc(OC)c1 (stereo not drawn) | 10.2%
8 | COc1ccc(-c2cc(=O)oc3cc(OC(=O)C4CCCCC4)c(Cl)cc23)cc1 | 11.2%
9 | CC(C)(C)N(Cc1cc2ccccc2[nH]c1=O)C(=O)C1CCCCC1 | -11.9%
10 | Cc1cc(C)n(-c2nc(NCCN(C)C)c3c4c(sc3n2)CCCC4)n1 | -16.3%
11 | Cc1cc(C(=O)N2CCN(c3cc(Cl)ccc3C)CC2)on1 | -58.7%
12 | O=C(CCCc1ccccc1)NCCS(=O)(=O)N1CCN(c2ccccc2F)CC1 | -18.5%
13 | CC(C)(C)N=Cc1cc(-c2ccccc2)sc1O | -17.2%
14 | Cc1cc(=O)cc(C)n1-c1ccc(Br)cc1 | 12.1%
15 | CCOc1cc(/C=N/NC(=O)c2ccncc2)ccc1OS(C)(=O)=O | -3.33%
16 | CCOc1ccccc1CN1CCN(Cc2[nH]c3ccccc3c2C)CC1CCO (stereo not drawn) | -62.3%
17 | Cc1ccc(C)c(OCc2nc3ccc(S(=O)(=O)Nc4c(C)n(C)n(-c5ccccc5)c4=O)cc3[nH]2)c1 | 7.31%
18 | COc1ccccc1-c1cc(C(=O)NC2CCN(C)CC2)c2ccc(Cl)c(C)c2n1 | -42%
19 | CCOc1ccc(NC(=O)CSc2nc3ccccc3c(=O)n2CCCC(=O)NCC2CCCO2)cc1 (stereo not drawn) | 3.34%
20 | OCCC1CN(CCCc2ccccc2)CCN1Cc1ccc(F)cc1 (stereo not drawn) | -66.6%
21 | Cc1cc(S(=O)(=O)N2CCOCC2)ccc1NC(=O)c1ccc(F)cc1 | 1.32%
22 | CCOC(=O)N1CCN(c2c(N3CCN(c4ccc(F)cc4)CC3)c(=O)c2=O)CC1 | -73.4%
23 | O=C(CN1CCCCC1)N1CCCc2ccccc21.O=C(O)C(=O)O | 2.82%
24 | O=C(c1cc(-c2ccccc2)nc2ccccc12)N1CCN(c2ccccn2)CC1 | -27.6%
